JMJD2A Tudor: blocks the human JMJD2A Tudor domain | AlphaScreen JMJD2A-Tudor / H3K4me3 peptide binding | 390,000 compounds, 4.4% hits | Potency, µM (highest dose often 114 µM), for the others: at the top dose activity change, negative = inhibition, most hits filed as inhibitors | AID 504339 | O75164; also: % is scaled to controls: 0 for no effect and ±100 for the full control effect; nearly all actives have a fitted effect of over 50% in size
Target sequence (O75164 whole entry, looked up, the tested form may be a part): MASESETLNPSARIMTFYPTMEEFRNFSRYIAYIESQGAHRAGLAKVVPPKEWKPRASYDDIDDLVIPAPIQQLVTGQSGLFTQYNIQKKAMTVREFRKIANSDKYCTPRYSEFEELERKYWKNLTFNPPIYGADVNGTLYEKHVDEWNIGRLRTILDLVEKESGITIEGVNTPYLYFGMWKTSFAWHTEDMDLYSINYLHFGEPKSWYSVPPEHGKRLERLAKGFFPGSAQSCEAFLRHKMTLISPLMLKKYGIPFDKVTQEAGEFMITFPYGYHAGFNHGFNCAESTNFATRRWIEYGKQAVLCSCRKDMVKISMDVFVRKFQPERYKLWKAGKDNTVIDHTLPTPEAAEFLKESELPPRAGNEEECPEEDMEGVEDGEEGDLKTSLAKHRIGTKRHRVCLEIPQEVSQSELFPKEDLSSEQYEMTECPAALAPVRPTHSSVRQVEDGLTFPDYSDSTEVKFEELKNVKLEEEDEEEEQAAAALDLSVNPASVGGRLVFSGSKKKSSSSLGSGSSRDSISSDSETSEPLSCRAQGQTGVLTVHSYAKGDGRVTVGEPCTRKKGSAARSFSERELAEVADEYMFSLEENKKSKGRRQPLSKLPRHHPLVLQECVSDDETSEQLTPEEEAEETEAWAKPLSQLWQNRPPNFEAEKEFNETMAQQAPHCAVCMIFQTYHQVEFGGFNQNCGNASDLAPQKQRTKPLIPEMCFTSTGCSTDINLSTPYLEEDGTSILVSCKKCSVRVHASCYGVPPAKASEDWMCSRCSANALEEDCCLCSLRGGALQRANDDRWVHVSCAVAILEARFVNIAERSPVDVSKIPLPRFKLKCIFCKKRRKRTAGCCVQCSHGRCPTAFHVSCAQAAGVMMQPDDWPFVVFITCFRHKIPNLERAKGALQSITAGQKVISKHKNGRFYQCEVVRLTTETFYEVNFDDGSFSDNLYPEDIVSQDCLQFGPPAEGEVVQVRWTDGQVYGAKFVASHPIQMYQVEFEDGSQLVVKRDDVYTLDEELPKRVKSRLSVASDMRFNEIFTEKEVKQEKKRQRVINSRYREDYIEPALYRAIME
G9a inh: inhibitors of human histone lysine methyltransferase G9a. Q96KQ7. G9a H3K9 monomethylation, AlphaScreen, 2 h. Potency, µM (top dose mostly 102 µM), for the others: at the top dose activity, negative = inhibition, actives largely listed as inhibitors. 350,000 compounds, 8.8% hits. AID 504332; also: % is scaled to controls: 0 for no effect and ±100 for the full control effect; nearly all actives have a fitted effect of over 75% in size
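Chemiluminescent proximity detection of H3K9 monomethylation, read after 10 min bead incubation in the dark. Reaction: 20 nM G9a, 500 nM biotin-H3K9 peptide, 20 uM SAM cofactor, 2 h, room temperature, following 15 min enzyme-compound preincubation.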
PLK1 PBD inh: blocks phosphopeptide binding to human PLK1 polo-box domain; AID 720504; 360,000 compounds, 2.8% hits; Plk1 PBD binding of FITC phosphopeptide, fluorescence polarization; P53350; Potency, µM, for inactives: max response, negative = inhibition, hits mostly inhibitors; also: series mostly up to about 57 µM; % is scaled to controls: 0 for no effect and ±100 for the full control effect; nearly all actives have a fitted effect of over 65% in size
HP1b binding inh: blocks HP1-beta chromodomain binding to methylated histone tails. AlphaScreen HP1-beta / biotin-H3K9me3 peptide binding. Potency, µM (series often up to 114 µM), for the others: at the highest dose activity change, negative = inhibition, most hits filed as inhibitors. 390,000 compounds, 0.56% hits. AID 540317; also: nearly all actives have a fitted effect of over 70% in size
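Compound inhibition of the preformed complex between 50 nM HP1-beta and 50 nM biotinylated H3K9me3 peptide was read by AlphaScreen. Buffer was PBS pH 7.4 with 0.01% Tween-20. Incubations ran 30 min at room temperature, with 10 ug/mL donor/acceptor beads.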
BAZ2B block: BAZ2B (human) inhibition; 360,000 compounds, 4.4% hits; Q9UIF8; AlphaScreen BAZ2B-H3K14Ac peptide displacement; Potency, µM (titrated, usually from 114 µM), without a hit: at the highest dose activity change, negative = inhibition, hits mostly inhibitors; AID 504333; also: % is scaled to controls: 0 for no effect and ±100 for the full control effect; nearly all actives have a fitted effect of over 60% in size
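AlphaScreen displacement of biotin-H3(5-23)K14Ac peptide (50 nM final) from BAZ2B (50 nM final) in PBS pH 7.4, 0.01% Tween-20; complex preformed 30 min RT, then compounds (top 110 uM) 30 min RT, beads 20 min dark.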
ALOX12 inh: ALOX12 (human) lipoxygenase inhibition. P18054. purified 12hLO, xylenol orange hydroperoxide absorbance. Potency, µM (series often up to 108 µM), for the others: at the highest dose activity change, negative = inhibition, usual class: inhibitors. 580,000 compounds, 1.1% hits. AID 1671190; also: % is scaled to controls: 0 for no effect and ±100 for the full control effect
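Purified human 12hLO (150 nM final) in 25 mM Hepes, 0.01% Triton X-100, pH 7.0 was preincubated 15 min at room temperature with compound. Then 40 uM arachidonic acid was added, 30 min. Hydroperoxide was read by Fe-XO absorbance ratio 573/405 nm.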
Numbers without * were called inactive; ? = inconclusive; · = no result given; ! = repeats disagree; [ ] = remark or other dose. Hits are enriched below; roughly 9% of the tested compounds scored in any of these assays. Calls follow the shape of the dose curve; as a rule, active = well fitted curve in the direction sought with a large enough effect; inconclusive = small, poorly fitted or top-dose-only effect, or another doubt; inactive = no such curve, though single readings can be large; an effect the other way counts as inactive or inconclusive. Potency is read from the fitted curve at half-maximal effect.

SMILES	JMJD2A Tudor	G9a inh	PLK1 PBD inh	HP1b binding inh	BAZ2B block	ALOX12 inh
CCOC(=O)C1=C(C)NC(=S)NC1c1ccco1 (configuration not stated)	?	50µM*	?	12%	-14%	?
C#CCOCCOCCOCCNc1nc(N2CCN(C(=O)[C@H](CCCCN)n3cc(C(N)CC(C)C)nn3)CC2)nc(N2CCN(C(=O)[C@H](CCC(=O)O)n3cc(C(N)[C@H](C)CC)nn3)CC2)n1 (some centres not stated)	50µM*	-136%[59 µM]	-10%	49%	50µM*	·
COc1cc(/C=N/NC(=S)NCCc2ccccc2)cc(OC)c1OC	?	-7%	-12%	11%	-32%	0%
CCCCNc1ncnc2c1cnn2-c1ccc(Cl)cc1	-10%	-2%	-6%	63%	-3%	?
COc1ccc(CNC(=O)C[C@H]2C[C@H](C(=O)N3CCCCC3)[C@@]3(C)c4[nH]c5ccc(Cl)cc5c4CCN3C2=O)cc1OC	56µM*	·	-2%	-7%	·	?
CC(C)(C)OC(=O)[C@H](Cc1ccccc1)NC(=O)c1nc[nH]c1C(=O)N1CCN(c2ccccc2)CC1	?	·	21µM*	?	-3%	-3%
Cc1ccc(S(=O)(=O)Nc2ccc(Cl)cc2O)cc1	·	·	-11%	·	·	28µM*
C/C(=N\NC(N)=S)C1C2C3CC4C5CC(C42)C1C53 (configuration not stated)	-10%	40µM*	-7%	26%	-38%	18µM*
O=C(NC[C@H]1O[C@H](Cc2cc(CN3CCOCC3)on2)CC[C@@H]1O)c1ccccc1	·	·	·	·	·	19%[176 µM]
O=C(NCCCN1CCN(c2ccc(F)cc2)CC1)Nc1ccccc1Cl	-20%	?	·	6%	?	-19%
CCOc1ccc(Br)cc1CC(=O)O	-8%	·	-6%	31%	·	0%
CN1CCc2nc(SCC(=O)Nc3ccc(OC(F)(F)F)cc3)c(C#N)c(-c3cccs3)c2C1	?	-17%[59 µM]	?	-36%	-4%	?
O=C(CSc1ccc2ccccc2c1)N1CCN(c2ccc(O)cc2)CC1	50µM*	16µM*	-7%	-28%	50µM*	?
O=C(c1cc2ccccc2o1)N1CCN(C/C=C/c2ccccc2)CC1	-36%	·	-2%	5%	20%	-17%
CCCCn1c(-c2ccc(C)cc2)c(C)n2c3c(=O)n(C)c(=O)n(C)c3nc12	-32%	3%[59 µM]	·	25%	?	-7%
Cc1ccc(OCCCCN(C)Cc2ccccc2)c(Br)c1	?	11µM*	-6%	?	-37%	?
Cc1ccc(S(=O)(=O)N(C)c2ccc(C(=O)NCc3ccccn3)cc2)cc1	-10%	-2%	6%	47%	-7%	-6%
CC(C)CCNCC(=O)NC(c1ccccc1)c1ccccc1	32µM*	5.6µM*	-3%	13%	56µM*	-8%
Oc1ccc2c(c1)C1CCCC1(N1CCOCC1)O2 (configuration not stated)	-20%	8.9µM*	1%	?	?	165%
COc1ccc(Cc2c(-c3ccccc3)nc3cc(C)c(Br)c(C)n23)c(C)c1	·	·	-2%	·	·	-36%
CCN(C=NC1=NN(c2cccc(C(F)(F)F)c2)CC1)CC	50µM*	?	-22%	?	50µM*	?
OC(c1ccccc1)(c1ccccc1)C1CCN(CCCOc2cc(F)cc(F)c2)CC1	·	·	·	·	·	-25%
CCC/C(=N\NC(=O)C(O)(c1ccc(CC)cc1)c1ccc(CC)cc1)c1ccccc1	·	·	·	·	·	11%
Cc1ccc(N(C(=O)CCCC(=O)Nc2ccccn2)C(C(=O)NC2CCCC2)c2ccc(O)cc2)cc1C (configuration not stated)	-21%	8.9µM*	-8%	-6%	3%	-7%
Cc1ccnc(N2C(=O)c3ccccc3C2=O)c1	-4%	17%	-3%	19%	-4%	0%
SMILES	JMJD2A Tudor	G9a inh	PLK1 PBD inh	HP1b binding inh	BAZ2B block	ALOX12 inh
Cc1ccc(S(=O)(=O)Nc2ccnc3ccccc23)cc1	-31%[57.1 µM]	4%[59 µM]	27µM*	-12%	5%	0%
O=C(c1coc(=O)c(Br)c1)N1CCCc2ccccc21	40µM*	18µM*	0%	-34%	22µM*	7.1µM*
COc1cccc(OC)c1OCCCN1CCOCC1	2.5µM*	?	2%	?	50µM*	?
CCC1(CC)C(=O)Nc2ccccc21	-7%	·	-1%	12%	·	6%
CCCSc1nnc(-c2cccc(S(=O)(=O)N(C)C)c2)n1-c1cc(OC)ccc1OC	-15%	4%[59 µM]	-1%	9%	-3%	1%
O=C(Nc1ccccc1)N(CCc1nc2ccccc2[nH]1)C1CCCC1	-12%	3%[59 µM]	-5%	13%	4%	5%
Cc1c(NC(=O)Nc2ccc([N+](=O)[O-])cc2)c(=O)n(-c2ccccc2)n1C	16µM*	18%	9.5µM*	13%	-3%	0%
Oc1c(CN2CCc3ccccc3C2)cc(Cl)c2cccnc12	25µM*	45µM*	30µM*	26%	8.9µM*	·
CC(Sc1nnc(C(F)(F)F)n1C)C(=O)Nc1ccc(S(N)(=O)=O)cc1 (configuration not stated)	?	-2%	30µM*	10%	-16%	28%
COc1ccc(S(=O)(=O)N2CCC(C(=O)N3CCC(C(N)=O)CC3)CC2)cc1Cl	-7%	6%	-5%	5%	-13%	-6%
COC(=O)[C@]12CCC(C)(C)C[C@@H]1[C@@H]1C(=O)C=C3[C@@]4(C)C=C(C#N)C(=O)C(C)(C)[C@@H]4CC[C@@]3(C)[C@]1(C)CC2	·	·	·	·	·	9.7µM*
Fc1ccccc1CN1CCN(c2ncccn2)CC1	6.3µM*	22µM*	1%	-31%	?	0.56µM*
Cc1cccc(NC(=O)CN2C(=O)S/C(=C\C(=O)Nc3ccc(Cl)cc3)C2=O)c1	-3%	7%[59 µM]	-8%	12%	2%	-7%
Cc1ccc(NC(=O)CS(=O)CC(=O)N(CC(=O)NC2CCCC2)c2cc(C)ccc2C)cc1 (configuration not stated)	-15%	19%	-6%	14%	-4%	-27%
COCCCNC(=O)Cc1nn(C)c(=O)c2ccccc12	·	·	·	·	·	17%
COC(=O)c1cccc(-n2c(CCC(=O)O)ccc2-c2ccc(OC)cc2)c1	-20%	18µM*	·	12%	?	-3%
CC(=O)C1=C(O)C(=O)N(c2cc(C(C)(C)C)on2)C1c1ccc(Br)cc1 (configuration not stated)	?	45µM*	?	35%	-37%	45µM*
COc1nsnc1NS(=O)(=O)c1ccc(NC(=S)NC(=O)c2cccnc2)cc1	11µM*	·	?	?	?	-25%
CC(C)=CCSc1nnc([C@@H](NC(=O)OC(C)(C)C)C(C)C)o1	2%	7%	-15%	85%	7%	0%
CCOC(=O)C1CCN(S(=O)(=O)c2ccc3c(c2)CC(=O)N3C)CC1	?	45µM*	-28%	-11%	-13%	45µM*
CCOc1ccc(N=Nc2c(=O)[nH]n3c(=O)cc(C)[nH]c23)cc1	56µM*	?	0%	-22%	50µM*	223%
CCCCCn1c(=O)[nH]c2cc(C(=O)N3CCN(c4cccc(OC)c4)CC3)ccc2c1=O	-4%	-5%[59 µM]	·	26%	-1%	0%
